# Reference: the supplement of paper PMC9877034
# Structures can show the parent of a compound that is named as a salt. The full ranking holds about 1,000 compounds; the median of “cFRET/donor change relative to DMSO, normalised to beta-lapachone positive control (supercomplex I-IV assembly)” is about 0.18, and the lowest 2% start at about -1. Many of the other results were omitted from the sample, so the lowest values are more common in it than they were.
# Test system: C2C12 (NDUFB8-AcGFP / COX8A-DsRed-Monomer FRET reporter)
# Assay: cFRET/donor change relative to DMSO, normalised to beta-lapachone positive control (supercomplex I-IV assembly) (fraction of beta-lapachone effect); higher = more respiratory supercomplex assembly
# Conditions: 40 µM; 24 h
# Method: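 Cells were treated with 40 uM compound for 24 h and imaged on an IN Cell Analyzer 6000. Corrected FRET was divided by donor signal (cFRET/donor) and measured in two replicate experiments. The score is (mean cFRET/donor of compound - mean DMSO) / (mean beta-lapachone 40 uM - mean DMSO). Compounds flagged for prominent cell death, abnormal morphology or decreased cell number were excluded.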
row,SMILES,cFRET/donor change
1,Cc1c2ccncc2c(C)c2c1[nH]c1ccccc12 [Ellipticine],-2.44
2,C[N+](C)(C)CC#CCOC(=O)Nc1cccc(Cl)c1,0.565
3,C#CCN[C@H](C)Cc1ccccc1 [R-(-)-Desmethyldeprenyl hydrochloride],-0.331
4,CN1CCC[C@@H]1Cc1c[nH]c2ccc(Nc3ncccc3[N+](=O)[O-])cc12,0.0254
5,NC(CCP(=O)(O)O)C(=O)O (racemic) [(±)-2-Amino-4-phosphonobutyric acid],0.0445
